Experimental findings from PubChem BioAssay (EPA / NIEHS) are described below.

Records with an inconclusive call do not appear. Calls of active or inactive are those of the source. Rule for the calls: active = hit-call score of the fitted dose curve at least 0.9, where 1 is the maximum; inconclusive = response in the unintended direction; inactive = score below 0.9.

In experiment [1] the target is rat CYP2A2, Cyp2a2 (gene 24895) (UniProt P15149). The experiment in a line: NVS_ADME_rCYP2A2: NovaScreen (NVS) CYP450-related Enzyme Activity (ADME) Assay for rat CYP2A2 (AID 2283116). An outline of the steps: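 Compounds first tested in duplicate at 10 uM, then in singleton concentration series up to 20 uM when over threshold. Activity of the recombinant enzyme read by fluorescence at 0.2 h, normalised to acetonitrile vehicle.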

The target in experiment [2] is rat CYP2C11, Cyp2c11 (gene 29277) (UniProt P08683). Kind of experiment: NVS_ADME_rCYP2C11: NovaScreen (NVS) CYP450-related Enzyme Activity (ADME) Assay for rat CYP2C11 (AID 2283118). An outline of the steps: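 Screened first at 10 uM in duplicate, hits followed by concentration-response. Recombinant rat enzyme activity monitored by fluorescence 0.33 h post-dosing, normalised to acetonitrile negative control.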

Experiment [3] concerns the target rat CYP2D2, Cyp2d26 (gene 25053) (UniProt P10634). The experiment in a line: NVS_ADME_rCYP2D2: NovaScreen (NVS) CYP450-related Enzyme Activity (ADME) Assay for rat CYP2D2 (AID 2283124). A digest of the protocol:
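Single-concentration duplicate testing at 10 uM, followed by concentration-response (top 20 uM) for chemicals passing threshold. Enzyme activity of the recombinant rat isoform measured by fluorescence after 0.75 h, acetonitrile as baseline.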

For experiment [4], the target named is rat CYP2C12, Cyp2c12 (gene 25011) (UniProt P11510). Kind of experiment: NVS_ADME_rCYP2C12: NovaScreen (NVS) CYP450-related Enzyme Activity (ADME) Assay for rat CYP2C12 (AID 2283119). The protocol: NVS_ADME_rCYP2C12 is a biochemical, single-readout assay that uses extracted gene-proteins in a cell-free assay. Measurements were taken 0.5 hour after chemical dosing in a 96-well plate.NVS_ADME_rCYP2C12 is one of one assay component(s) measured or calculated from the NVS_ADME_rCYP2C12 assay. It is designed to make measurements of enzyme activity, a form of enzyme reporter, as detected with fluorescence intensity signals by Fluorescence technology.Data from the assay component NVS_ADME_rCYP2C12 was analyzed into 1 assay endpoint. This assay endpoint, NVS_ADME_rCYP2C12, was analyzed in the positive analysis fitting direction relative to Acetonitrile as the negative control and baseline of activity. Using a type of enzyme reporter, loss-of-signal activity can be used to understand changes in the enzymatic activity as they relate to the gene Cyp2c12. Furthermore, this assay endpoint can be referred to as a primary readout, because this assay has produced multiple assay endpoints where this one serves a enzymatic activity function. To generalize the intended target to other relatable targets, this assay endpoint is annotated to the cyp intended target family, where the subfamily is xenobiotic metabolism.
(§1) Binding assays used specific radioligands (tritiated, iodinated) with non-radioactive competitive displacement ligands in agonist or antagonist protocols (as indicated) and various reference compounds and inhibitors to titrate specific binding to receptors and transporters. Most enzyme assays (CYPs, kinases, phosphatases, proteases, HDACs) used recombinant protein and specific substrates (fluorescence mostly, some colorimetric and radioactive) and inhibitors, followed by a biochemical separation of substrate and product. All assays for the biochemical HTS were initially run in duplicate at a single concentration (10 uM for CYP450 assays and 25 uM for all others). […] Each assay was run with positive and negative controls, and concurrent controls on every plate. The follow-up (secondary) screen tested active chemical-pairs in concentration series, as well as a few additional assays not tested in the primary screen, some selected negative inactives, and several cases re-run in the concentration series for confirmatory purposes.

Experiment [5] has as its target Caspase-1 (Homo sapiens) (UniProt P29466). Kind of experiment: NVS_ENZ_hCASP1: NovaScreen (NVS) Enzymatic Assay for human Caspase 1 (CASP1) (AID 2283132). The protocol: (§2) NVS_ENZ_hCASP1 is a biochemical, single-readout assay that uses extracted gene-proteins from E. coli in a cell-free assay. Measurements were taken 1 hour after chemical dosing in a 96-well plate.NVS_ENZ_hCASP1 is one of one assay component(s) measured or calculated from the NVS_ENZ_hCASP1 assay. It is designed to make measurements of enzyme activity, a form of enzyme reporter, as detected with fluorescence intensity signals by Fluorescence technology.Data from the assay component NVS_ENZ_hCASP1 was analyzed into 1 assay endpoint. This assay endpoint, NVS_ENZ_hCASP1, was analyzed in the positive analysis fitting direction relative to DMSO as the negative control and baseline of activity. Using a type of enzyme reporter, loss-of-signal activity can be used to understand changes in the enzymatic activity as they relate to the gene CASP1. Furthermore, this assay endpoint can be referred to as a primary readout, because this assay has produced multiple assay endpoints where this one serves a enzymatic activity function. To generalize the intended target to other relatable targets, this assay endpoint is annotated to the protease intended target family, where the subfamily is cysteine protease.
Binding assays used specific radioligands (tritiated, iodinated) with non-radioactive competitive displacement ligands in agonist or antagonist protocols (as indicated) and various reference compounds and inhibitors to titrate specific binding to receptors and transporters. Most enzyme assays (CYPs, kinases, phosphatases, proteases, HDACs) used recombinant protein and specific substrates (fluorescence mostly, some colorimetric and radioactive) and inhibitors, followed by a biochemical separation of substrate and product. All assays for the biochemical HTS were initially run in duplicate at a single concentration (10 uM for CYP450 assays and 25 uM for all others). Assay-chemical combinations meeting a pre-defined threshold (e.g., 30% inhibition and other criteria defined below) were then run in singleton concentration-response format with maximum concentration of 20 uM for CYPs and 50 uM for all others. Each assay was run with positive and negative controls, and concurrent controls on every plate. The follow-up (secondary) screen tested active chemical-pairs in concentration series, as well as a few additional assays not tested in the primary screen, some selected negative inactives, and several cases re-run in the concentration series for confirmatory purposes.

The target of experiment [6] is rat CYP2C13, Cyp2c13 (gene 171521) (UniProt P20814). The experiment in a line: NVS_ADME_rCYP2C13: NovaScreen (NVS) CYP450-related Enzyme Activity (ADME) Assay for rat CYP2C13 (AID 2283121). An outline of the steps: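 Inhibition is read as decreased fluorescent product formation, referenced to acetonitrile vehicle. Cell-free recombinant rat Cyp2c13 reaction ran 0.75 hour; compounds first at 10 uM in duplicate, then concentration series for actives.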

Experiment [7] relates to rat CYP2C6, gene 293989. Kind of experiment: NVS_ADME_rCYP2C6: NovaScreen (NVS) CYP450-related Enzyme Activity (ADME) Assay for rat CYP2C6 (AID 2283120). An outline of the steps:
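Compounds first tested in duplicate at 10 uM, hits (e.g. 30% inhibition) re-run in singleton dose series to a 20 uM top concentration. Enzyme activity of recombinant rat CYP2C6 measured via fluorescent substrate turnover after 1 h; acetonitrile baseline.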

For experiment [8], the target named is rat CYP2D1, Cyp2d1 (gene 266684) (UniProt P10633). Kind of experiment: NVS_ADME_rCYP2D1: NovaScreen (NVS) CYP450-related Enzyme Activity (ADME) Assay for rat CYP2D1 (AID 2283122). An outline of the steps:
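Rat CYP2D1 enzyme activity measured by fluorescence intensity in a cell-free format, 0.75 h post-dosing, acetonitrile as negative control. Screening at 10 uM in duplicate, with actives followed in concentration series up to 20 uM.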

For experiment [9], the target named is human Acetylcholinesterase (AChE), ACHE (gene 43) (UniProt P22303). The experiment in a line: NVS_ENZ_hAChE: NovaScreen (NVS) Enzymatic Assay for human Acetylcholinesterase (AChE) (AID 2283129). The protocol: NVS_ENZ_hAChE is a biochemical, single-readout assay that uses extracted gene-proteins in a cell-free assay. Measurements were taken 0.33 hour after chemical dosing in a 96-well plate.NVS_ENZ_hAChE is one of one assay component(s) measured or calculated from the NVS_ENZ_hAChE assay. It is designed to make measurements of enzyme activity, a form of enzyme reporter, as detected with absorbance signals by Colorimetric technology.Data from the assay component NVS_ENZ_hAChE was analyzed into 1 assay endpoint. This assay endpoint, NVS_ENZ_hAChE, was analyzed in the positive analysis fitting direction relative to DMSO as the negative control and baseline of activity. Using a type of enzyme reporter, loss-of-signal activity can be used to understand changes in the enzymatic activity as they relate to the gene ACHE. Furthermore, this assay endpoint can be referred to as a primary readout, because this assay has produced multiple assay endpoints where this one serves a enzymatic activity function. To generalize the intended target to other relatable targets, this assay endpoint is annotated to the esterase intended target family, where the subfamily is acetylcholinesterase.
as §1

Experiment [10] deals with human Caspase 10 (CASP10), CASP10 (gene 843) (UniProt Q92851). Kind of experiment: NVS_ENZ_hCASP10: NovaScreen (NVS) Enzymatic Assay for human Caspase 10 (CASP10) (AID 2283133). The protocol: as §2, with “NVS_ENZ_hCASP10” for “NVS_ENZ_hCASP1”, “plate.NVS_ENZ_hCASP10” for “plate.NVS_ENZ_hCASP1”, “NVS_ENZ_hCASP10,” for “NVS_ENZ_hCASP1,”, “CASP10.” for “CASP1.”, “protease. […]” for “protease.”
Sequence of human Caspase 10 (CASP10), CASP10 (gene 843) (Q92851 whole entry, looked up): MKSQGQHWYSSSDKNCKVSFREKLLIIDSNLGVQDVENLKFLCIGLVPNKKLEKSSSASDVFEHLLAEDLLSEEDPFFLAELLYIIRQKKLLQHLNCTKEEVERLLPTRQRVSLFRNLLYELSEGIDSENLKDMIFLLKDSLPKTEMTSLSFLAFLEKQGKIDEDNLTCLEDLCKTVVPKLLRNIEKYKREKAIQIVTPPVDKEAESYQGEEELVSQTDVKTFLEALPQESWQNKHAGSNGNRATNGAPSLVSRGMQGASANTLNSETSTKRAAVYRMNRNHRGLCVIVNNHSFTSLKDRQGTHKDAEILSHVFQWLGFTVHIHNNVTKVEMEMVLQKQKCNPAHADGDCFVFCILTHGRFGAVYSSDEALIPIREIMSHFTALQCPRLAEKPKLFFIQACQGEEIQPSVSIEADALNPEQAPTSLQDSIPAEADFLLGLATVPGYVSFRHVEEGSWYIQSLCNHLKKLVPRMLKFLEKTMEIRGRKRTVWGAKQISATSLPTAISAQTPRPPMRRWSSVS

Sequence of rat CYP2C13, Cyp2c13 (gene 171521) (P20814 whole entry, looked up): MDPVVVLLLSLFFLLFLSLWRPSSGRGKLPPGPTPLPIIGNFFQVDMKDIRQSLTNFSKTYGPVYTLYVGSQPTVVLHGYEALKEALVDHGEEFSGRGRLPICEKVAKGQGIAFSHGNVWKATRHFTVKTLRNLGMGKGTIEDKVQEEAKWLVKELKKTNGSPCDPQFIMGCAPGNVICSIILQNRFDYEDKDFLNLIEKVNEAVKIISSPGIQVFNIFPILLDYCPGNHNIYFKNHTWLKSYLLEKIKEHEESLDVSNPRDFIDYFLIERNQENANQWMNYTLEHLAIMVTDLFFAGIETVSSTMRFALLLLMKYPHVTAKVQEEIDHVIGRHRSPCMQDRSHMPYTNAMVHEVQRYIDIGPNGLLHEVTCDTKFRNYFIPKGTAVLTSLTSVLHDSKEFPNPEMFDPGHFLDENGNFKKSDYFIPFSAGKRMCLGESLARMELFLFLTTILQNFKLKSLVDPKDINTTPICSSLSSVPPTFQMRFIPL
Sequence of rat CYP2C11, Cyp2c11 (gene 29277) (P08683 whole entry, looked up): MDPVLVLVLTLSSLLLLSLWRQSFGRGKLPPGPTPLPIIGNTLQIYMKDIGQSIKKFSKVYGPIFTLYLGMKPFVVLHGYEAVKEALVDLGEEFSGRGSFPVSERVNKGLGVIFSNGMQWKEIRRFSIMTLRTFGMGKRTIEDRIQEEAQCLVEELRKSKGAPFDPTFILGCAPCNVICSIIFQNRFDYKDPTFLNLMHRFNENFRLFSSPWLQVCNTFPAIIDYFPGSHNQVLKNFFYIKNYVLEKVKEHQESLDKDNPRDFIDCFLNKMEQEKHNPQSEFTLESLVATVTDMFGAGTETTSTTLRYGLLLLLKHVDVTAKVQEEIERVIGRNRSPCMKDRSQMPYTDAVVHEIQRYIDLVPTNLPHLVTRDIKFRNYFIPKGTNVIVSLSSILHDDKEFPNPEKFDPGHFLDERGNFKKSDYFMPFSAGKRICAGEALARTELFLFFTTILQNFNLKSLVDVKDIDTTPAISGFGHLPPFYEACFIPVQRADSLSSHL
Sequence of Caspase-1 (Homo sapiens) (P29466 whole entry, looked up): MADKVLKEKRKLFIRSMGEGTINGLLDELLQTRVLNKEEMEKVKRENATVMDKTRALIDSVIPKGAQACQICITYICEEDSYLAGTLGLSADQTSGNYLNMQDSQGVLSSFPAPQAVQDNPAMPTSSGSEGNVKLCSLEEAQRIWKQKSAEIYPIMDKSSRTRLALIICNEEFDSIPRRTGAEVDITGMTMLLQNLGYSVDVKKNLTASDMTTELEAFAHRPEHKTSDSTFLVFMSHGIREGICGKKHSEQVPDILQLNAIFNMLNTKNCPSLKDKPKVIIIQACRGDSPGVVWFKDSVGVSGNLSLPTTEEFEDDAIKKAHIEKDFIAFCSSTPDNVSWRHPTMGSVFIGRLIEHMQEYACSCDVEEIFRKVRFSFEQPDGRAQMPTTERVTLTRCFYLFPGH
Sequence of rat CYP2C12, Cyp2c12 (gene 25011) (P11510 whole entry, looked up): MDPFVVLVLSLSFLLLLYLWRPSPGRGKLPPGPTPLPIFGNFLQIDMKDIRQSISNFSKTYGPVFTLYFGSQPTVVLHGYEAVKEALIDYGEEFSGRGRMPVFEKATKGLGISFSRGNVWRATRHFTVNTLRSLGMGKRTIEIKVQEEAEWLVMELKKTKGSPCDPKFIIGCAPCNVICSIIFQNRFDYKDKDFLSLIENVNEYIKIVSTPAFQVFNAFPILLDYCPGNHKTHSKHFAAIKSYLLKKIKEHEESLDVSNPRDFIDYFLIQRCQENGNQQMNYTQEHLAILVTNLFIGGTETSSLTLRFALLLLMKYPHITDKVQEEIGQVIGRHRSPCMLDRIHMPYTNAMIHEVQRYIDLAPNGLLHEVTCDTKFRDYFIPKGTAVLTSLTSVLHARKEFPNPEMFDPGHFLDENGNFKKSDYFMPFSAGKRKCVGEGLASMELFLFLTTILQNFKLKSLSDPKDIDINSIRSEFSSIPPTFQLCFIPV
Sequence of human Acetylcholinesterase (AChE), ACHE (gene 43) (P22303 whole entry, looked up): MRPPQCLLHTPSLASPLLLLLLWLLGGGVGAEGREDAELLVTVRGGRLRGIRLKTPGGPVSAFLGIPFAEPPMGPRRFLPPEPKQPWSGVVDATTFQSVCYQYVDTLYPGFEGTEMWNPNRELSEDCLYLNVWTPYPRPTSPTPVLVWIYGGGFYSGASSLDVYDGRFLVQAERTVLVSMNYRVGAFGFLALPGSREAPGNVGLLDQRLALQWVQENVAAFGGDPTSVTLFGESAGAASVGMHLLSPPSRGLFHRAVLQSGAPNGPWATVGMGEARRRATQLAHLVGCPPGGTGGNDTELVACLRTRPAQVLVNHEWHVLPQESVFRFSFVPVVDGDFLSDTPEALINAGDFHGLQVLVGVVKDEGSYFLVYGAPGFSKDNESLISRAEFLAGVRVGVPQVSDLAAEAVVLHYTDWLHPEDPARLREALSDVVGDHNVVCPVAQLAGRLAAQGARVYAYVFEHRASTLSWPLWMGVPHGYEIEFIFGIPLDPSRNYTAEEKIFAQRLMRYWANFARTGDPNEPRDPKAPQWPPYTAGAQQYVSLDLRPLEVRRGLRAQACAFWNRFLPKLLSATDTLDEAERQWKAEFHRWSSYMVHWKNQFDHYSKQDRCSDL
Sequence of rat CYP2D1, Cyp2d1 (gene 266684) (P10633 whole entry, looked up): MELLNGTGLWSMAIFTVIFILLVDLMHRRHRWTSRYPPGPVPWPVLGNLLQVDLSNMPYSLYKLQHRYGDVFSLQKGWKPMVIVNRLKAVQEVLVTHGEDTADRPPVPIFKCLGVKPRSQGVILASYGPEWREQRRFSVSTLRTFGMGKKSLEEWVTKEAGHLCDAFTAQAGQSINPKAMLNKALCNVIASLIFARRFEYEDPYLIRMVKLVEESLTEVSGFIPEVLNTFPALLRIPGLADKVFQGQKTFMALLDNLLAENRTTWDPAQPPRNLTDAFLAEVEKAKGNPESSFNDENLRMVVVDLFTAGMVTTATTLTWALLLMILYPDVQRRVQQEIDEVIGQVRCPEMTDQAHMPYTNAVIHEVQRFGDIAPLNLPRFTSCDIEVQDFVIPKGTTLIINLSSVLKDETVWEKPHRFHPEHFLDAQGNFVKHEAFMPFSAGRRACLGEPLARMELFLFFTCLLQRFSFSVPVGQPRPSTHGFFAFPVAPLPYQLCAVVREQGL
Sequence of rat CYP2D2, Cyp2d26 (gene 25053) (P10634 whole entry, looked up, canonical isoform): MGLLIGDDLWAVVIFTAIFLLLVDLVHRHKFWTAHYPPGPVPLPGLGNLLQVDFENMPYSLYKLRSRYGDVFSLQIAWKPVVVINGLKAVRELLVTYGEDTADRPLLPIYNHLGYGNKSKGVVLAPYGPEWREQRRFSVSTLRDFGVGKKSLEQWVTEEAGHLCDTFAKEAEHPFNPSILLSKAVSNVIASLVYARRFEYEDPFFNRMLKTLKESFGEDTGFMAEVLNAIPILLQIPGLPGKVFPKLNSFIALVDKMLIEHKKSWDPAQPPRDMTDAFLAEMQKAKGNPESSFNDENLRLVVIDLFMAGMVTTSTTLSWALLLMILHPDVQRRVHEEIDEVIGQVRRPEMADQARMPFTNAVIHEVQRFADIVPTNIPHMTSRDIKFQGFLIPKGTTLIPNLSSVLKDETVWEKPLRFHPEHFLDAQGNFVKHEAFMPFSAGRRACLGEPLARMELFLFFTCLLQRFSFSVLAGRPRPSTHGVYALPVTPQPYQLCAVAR
Sequence of rat CYP2A2, Cyp2a2 (gene 24895) (P15149 whole entry, looked up): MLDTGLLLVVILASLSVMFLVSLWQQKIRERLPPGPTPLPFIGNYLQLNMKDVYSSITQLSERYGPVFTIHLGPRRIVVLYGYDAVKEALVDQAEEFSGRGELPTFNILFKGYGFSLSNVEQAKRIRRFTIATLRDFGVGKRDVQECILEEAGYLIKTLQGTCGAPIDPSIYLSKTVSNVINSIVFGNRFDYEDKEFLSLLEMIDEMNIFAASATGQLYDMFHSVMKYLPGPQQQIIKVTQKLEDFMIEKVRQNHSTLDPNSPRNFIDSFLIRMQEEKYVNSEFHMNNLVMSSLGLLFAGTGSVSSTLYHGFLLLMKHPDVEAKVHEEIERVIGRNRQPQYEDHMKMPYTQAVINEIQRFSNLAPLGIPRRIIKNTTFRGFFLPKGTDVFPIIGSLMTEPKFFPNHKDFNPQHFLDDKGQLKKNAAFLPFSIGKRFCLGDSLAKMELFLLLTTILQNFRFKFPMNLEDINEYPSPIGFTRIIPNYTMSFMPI

With `CCOc1cc(C(C)(C)C)ccc1C1COC(c2c(F)cccc2F)=N1` (stereo not drawn), the figures for the half-maximal activity concentration (AC50) in [1], in experiment [2] and in experiment [3] were 1.15 µM (active), 10 µM (active) and 0.55 µM (active), respectively.

Consider `O=C1C2CC=CCC2C(=O)N1SC(Cl)(Cl)Cl` (stereo not drawn), for which, in experiment [4], the call was inactive.

Turning to `COc1cc(OC)nc(NC(=O)NS(=O)(=O)c2ncccc2OCC(F)(F)F)n1`, in experiment [5], the molecule was classed as inactive.

On to `COc1ccc(-c2ccccc2)cc1NNC(=O)OC(C)C`, for which the outcome in [2] was inactive. Also, the AC50 (in general, the midpoint of the concentration-response curve, whichever way the signal moves) in experiment [6] was 1.17 µM (active).

Take `COC(=O)c1c(C(F)F)nc(C(F)(F)F)c(C2=NCCS2)c1CC(C)C`: the half-maximal activity concentration (AC50) in [7] is 3.59 µM (active); in experiment [8] it was 5.48 µM (active). For the same molecule, the call in experiment [5] was inactive.

On to `Cn1c(-c2ccccc2)cc(-c2ccccc2)[n+]1C`, for which, in experiment [3], the AC50 was 5.35 µM (active).

Turning to `CC(C)NC(=O)N1CC(=O)N(c2cc(Cl)cc(Cl)c2)C1=O`, the AC50 in [7] is 2.38 µM (active).

Consider `N#Cc1c[nH]cc1-c1cccc2c1OC(F)(F)O2`, for which the molecule was classed as inactive in [9].

For the molecule `CC(C)C1(C)N=C(c2ncccc2C(=O)O)NC1=O` (stereo not drawn), the concentration at half-maximal activity (AC50) in experiment [1] is 6.92 µM (active).

In the case of `CCCCC(O)(Cn1cncn1)c1ccc(Cl)cc1Cl` (stereo not drawn), the concentration at half-maximal activity (AC50) was 0.0126 µM (active) in [1]; 1.85 µM (active) in [2]; 1.58 µM (active) in experiment [4]; 3.59 µM (active) in experiment [7]; 0.655 µM (active) in [6]; 0.951 µM (active) in [8]. Further, in experiment [3], the half-maximal activity concentration (AC50) was 4.09 µM (active).

Regarding `Nc1c(Cl)c(Cl)nc(C(=O)O)c1Cl`, in experiment [10], the AC50 was 10.5 µM (active).

For the molecule `CC1(C)CON(Cc2ccccc2Cl)C1=O`, the outcome in experiment [9] was inactive.

Consider `N#CN=C1SCCN1Cc1ccc(Cl)nc1`, for which the AC50 in [9] is 19.6 µM (active).

Regarding `CCNP(=S)(OC)O/C(C)=C/C(=O)OC(C)C` (stereo not drawn), the AC50 in experiment [1] was 6.86 µM (active); in experiment [2], 1.24 µM (active); in experiment [4], 10 µM (active); in experiment [7] it was 0.151 µM (active); in [6], 7.31 µM (active); in [3], 5.41 µM (active). For the same molecule, the outcome in experiment [5] was inactive.

Consider `CC(C)=CC1C(C(=O)OCc2coc(Cc3ccccc3)c2)C1(C)C` (stereo not drawn), for which the AC50 in experiment [8] was 5.37 µM (active). In addition, the molecule was classed as inactive in [5].

Consider `CNC(=O)Oc1cccc2ccccc12`, for which the AC50 in [9] is 25 µM (active).

For `C=CCOC(=O)C(C)(C)OC(=O)c1cc(-n2c(=O)cc(C(F)(F)F)n(C)c2=O)ccc1Cl`, the call in experiment [4] was inactive.

Turning to `CSC(=O)c1c(C(F)F)nc(C(F)(F)F)c(C(=O)SC)c1CC(C)C`, in experiment [7], the AC50 is 2.99 µM (active).

Regarding `COP(=S)(OC)SCn1nnc2ccccc2c1=O`, the AC50 in experiment [1] is 5.47 µM (active); in experiment [2] it was 0.419 µM (active); in [7], 0.634 µM (active); in experiment [6] it was 3.03 µM (active); in experiment [8], 6.92 µM (active); in experiment [3], 7.04 µM (active). Moreover, in [9], the outcome was inactive.
